Source: PubChem BioAssay AID1159580 (chemical genetic matrix, 2015)
In all, about 5,500 compounds went through this assay and about 2,000 (36%) were called active. Inconclusive results (about 18%) are left out. Rule as the data show it: active = normalized growth mostly below about 0.91 (no sharp cut-off); inconclusive = no clear call, values can overlap the other calls; inactive = mostly above about 0.92. The list shows a part of the results.

Experiment: chemical genetic growth profiling, strain panel (AID 1159580);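 also: tested at 20 µM; growth read once vehicle control cultures reached saturation at 30 °C; 1 = growth at the plate median or of vehicle wells; lower values mean less growth of the strain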
Settings: growth OD

Measured: normalized growth

CC(=O)OCC(=O)[C@@]1(O)CCC2C3CCC4=CC(=O)C=CC4(C)C3[C@@H](O)C[C@@]21C (stereo partly drawn)
inactive: S. cerevisiae deletion strains, locus YKL009W, strain mrt4, active compounds read low 1.07 | S. cerevisiae deletion strains, locus YKL068W, active compounds read low 1.01 | S. cerevisiae deletion strains, locus YKL085W, strain MDH1 (second series), active compounds read low 1.01 | S. cerevisiae deletion strains, locus YKL085W, strain MDH1, active compounds read low 1.01 | S. cerevisiae deletion strains, locus YKL160W, strain elf1, active compounds read low 0.973 | S. cerevisiae deletion strains, locus YKL190W, strain CNB1, active compounds read low 1.02 | S. cerevisiae deletion strains, locus YKR001C, strain vps1, active compounds read low 1.02 | S. cerevisiae deletion strains, locus YKR026C, strain gcn3, active compounds read low 0.985 | S. cerevisiae deletion strains, locus YKR091W, strain srl3, active compounds read low 1 | S. cerevisiae deletion strains, locus YLL001W, strain dnm1, active compounds read low 0.953 | S. cerevisiae deletion strains, locus YLL026W, active compounds read low 0.99 | S. cerevisiae deletion strains, locus YLL041C, strain sdh2, active compounds read low 0.998 | S. cerevisiae deletion strains, locus YLR027C, strain aat2, active compounds read low 0.991 | S. cerevisiae deletion strains, locus YLR039C, strain RIC1, active compounds read low 1.04 | S. cerevisiae deletion strains, locus YLR058C, strain SHM2, active compounds read low 0.998 | S. cerevisiae deletion strains, locus YLR102C, strain apc9, active compounds read low 1.01 | S. cerevisiae deletion strains, locus YLR113W, strain HOG1, active compounds read low 0.999 | S. cerevisiae deletion strains, locus YLR221C, strain rsa3, active compounds read low 1.01 | S. cerevisiae deletion strains, locus YLR258W, strain gsy2, active compounds read low 1 | S. cerevisiae deletion strains, locus YLR262C, strain YPT6 (second series), active compounds read low 0.967 | S. cerevisiae deletion strains, locus YLR262C, strain YPT6, active compounds read low 1.04 | S. cerevisiae deletion strains, locus YLR268W, strain sec22, active compounds read low 1.03 | S. cerevisiae deletion strains, locus YLR320W, strain mms22, active compounds read low 0.982 | S. cerevisiae deletion strains, locus YLR330W, strain CHS5, active compounds read low 1.01 | S. cerevisiae deletion strains, locus YLR342W, strain FKS1 (second series), active compounds read low 1.02 | S. cerevisiae deletion strains, locus YLR342W, strain FKS1, active compounds read low 0.992 | S. cerevisiae deletion strains, locus YLR357W, strain rsc2, active compounds read low 0.997 | S. cerevisiae deletion strains, locus YLR370C, strain arc18, active compounds read low 0.984 | S. cerevisiae deletion strains, locus YLR371W, strain rom2, active compounds read low 1.02 | S. cerevisiae deletion strains, locus YLR384C, strain iki3, active compounds read low 0.973 | S. cerevisiae deletion strains, locus YLR418C, strain cdc73, active compounds read low 1.02 | S. cerevisiae deletion strains, locus YML016C, strain PPZ1, active compounds read low 1.01 | S. cerevisiae deletion strains, locus YML032C, strain rad52, active compounds read low 1.03 | S. cerevisiae deletion strains, locus YML120C, strain ndi1, active compounds read low 0.995 | S. cerevisiae deletion strains, locus YML124C, strain tub3, active compounds read low 1.02 | S. cerevisiae deletion strains, locus YMR058W, strain fet3, active compounds read low 0.992 | S. cerevisiae deletion strains, locus YMR078C, strain ctf18, active compounds read low 1.01 | S. cerevisiae deletion strains, locus YMR125W, strain sto1, active compounds read low 1 | S. cerevisiae deletion strains, locus YMR129W, active compounds read low 0.993 | S. cerevisiae deletion strains, locus YMR205C, strain PFK2, active compounds read low 0.99 | S. cerevisiae deletion strains, locus YMR223W, strain ubp8, active compounds read low 1.02 | S. cerevisiae deletion strains, locus YMR231W, strain pep5, active compounds read low 0.992 | S. cerevisiae deletion strains, locus YMR263W, strain SAP30, active compounds read low 1 | S. cerevisiae deletion strains, locus YMR307W, strain GAS1, active compounds read low 1.02 | S. cerevisiae deletion strains, locus YNL067W, strain RPL9B, active compounds read low 1 | S. cerevisiae deletion strains, locus YNL071W, strain lat1, active compounds read low 1.01 | S. cerevisiae deletion strains, locus YNL128W, strain TEP1, active compounds read low 1.01 | S. cerevisiae deletion strains, locus YNL153C, strain GIM3, active compounds read low 1 | S. cerevisiae deletion strains, locus YNL183C, strain NPR1, active compounds read low 0.959 | S. cerevisiae deletion strains, locus YNL209W, strain ssb2, active compounds read low 1 | S. cerevisiae deletion strains, locus YNL233W, strain BNI4, active compounds read low 1.02 | S. cerevisiae deletion strains, locus YNL248C, strain rpa49, active compounds read low 0.989 | S. cerevisiae deletion strains, locus YNL250W, strain rad50, active compounds read low 1.01 | S. cerevisiae deletion strains, locus YNL271C, strain bni1, active compounds read low 1.02 | S. cerevisiae deletion strains, locus YNL298W, strain CLA4, active compounds read low 1.02 | S. cerevisiae deletion strains, locus YNL307C, strain MCK1, active compounds read low 1.02 | S. cerevisiae deletion strains, locus YNL322C, strain KRE1 (second series), active compounds read low 0.992 | S. cerevisiae deletion strains, locus YNR049C, strain mso1, active compounds read low 0.997 | S. cerevisiae deletion strains, locus YNR052C, strain pop2, active compounds read low 1.01 | S. cerevisiae deletion strains, locus YOL006C, strain TOP1, active compounds read low 1.06 | S. cerevisiae deletion strains, locus YOL012C, strain htz1 0.982 | S. cerevisiae deletion strains, locus YOL147C, strain pex11, active compounds read low 1.01 | S. cerevisiae deletion strains, locus YOR001W, strain rrp6, active compounds read low 0.98 | S. cerevisiae deletion strains, locus YOR061W, strain CKA2, active compounds read low 1.01 | S. cerevisiae deletion strains, locus YOR069W, strain VPS5, active compounds read low 1 | S. cerevisiae deletion strains, locus YOR070C, strain gyp1, active compounds read low 0.999 | S. cerevisiae deletion strains, locus YOR080W, strain dia2, active compounds read low 0.984 | S. cerevisiae deletion strains, locus YOR083W, strain WHI5, active compounds read low 0.965 | S. cerevisiae deletion strains, locus YOR106W, strain vam3, active compounds read low 0.973 | S. cerevisiae deletion strains, locus YOR136W, strain idh2, active compounds read low 1.02 | S. cerevisiae deletion strains, locus YOR144C, strain elg1, active compounds read low 1.02 | S. cerevisiae deletion strains, locus YOR184W, strain ser1, active compounds read low 1.01 | S. cerevisiae deletion strains, locus YOR231W, strain MKK1, active compounds read low 0.999 | S. cerevisiae deletion strains, locus YOR265W, strain rbl2, active compounds read low 1 | S. cerevisiae deletion strains, locus YOR270C, strain vph1, active compounds read low 1.01 | S. cerevisiae deletion strains, locus YOR290C, strain snf2, active compounds read low 1.01 | S. cerevisiae deletion strains, locus YOR316C, strain cot1, active compounds read low 1.02 | S. cerevisiae deletion strains, locus YPL051W, strain arl3, active compounds read low 0.986 | S. cerevisiae deletion strains, locus YPL078C, strain atp4, active compounds read low 0.97 | S. cerevisiae deletion strains, locus YPL106C, strain sse1, active compounds read low 1.01 | S. cerevisiae deletion strains, locus YPL240C, strain hsp82, active compounds read low 0.98 | S. cerevisiae deletion strains, locus YPL256C, strain CLN2, active compounds read low 0.96 | S. cerevisiae deletion strains, locus YPR119W, strain clb2, active compounds read low 1.01 | S. cerevisiae deletion strains, locus YPR141C, strain kar3, active compounds read low 1.02 | S. cerevisiae deletion strains, locus YPR163C, strain tif3, active compounds read low 1.02 | S. cerevisiae deletion strains, locus YPR167C, strain met16, active compounds read low 1.02 | S. cerevisiae deletion strains, strain wtn01, active compounds read low 1.01 | S. cerevisiae strains, strain wild type, active compounds read low 1
